# Experimental data from the OligoGym collection.
# Molecular target: PSMD14
# Assay: pooled miR-30 sensor sort-seq; sequence = guide strand
# Settings: shRNA
# Also: reference of the scale not given here.
row,Sequence,sensor-assay potency score (higher = more potent)
1,TTAACATTTTTAACAGTGCCAG,-1.04
2,TACATCCACATGTTCCTCCAAA,-0.84
3,ATCTTCTTCTTCTACAGCCTTA,-0.913
4,TAGTCCATGAATTAATGCCTGG,-1.08
5,TAACATTTTTAACAGTGCCAGG,-1.43

# Molecular target: PSMG3
# Assay: as above
# Settings: shRNA
row,Sequence,sensor-assay potency score (higher = more potent)
1,TAAAAAAGAAATTTCCTCCTAC,0.923
2,TTCTCAAACACAAGCAACGATT,-1.54
3,TTGAGACACAAACGCTACCAGG,-0.891
4,TTTGTGGTGAGCACAGGCTTGC,-0.665
5,AACGCTACCAGGTTCTTTGCAA,0.042
6,TGAGACACAAACGCTACCAGGT,-0.363
7,ATGGATGAGAGGCTCATCCTGC,-1.3
8,TTGTCCTTCACGGCCACGGCGA,-1.48
9,TTCCAGCTTCTTGAGACACAAA,-1.35
10,TTTTGTGGTGAGCACAGGCTTG,-0.949
11,TCTTCTGCTTCGATATCACCAA,-0.805
12,TCTGTTTCCAGCTTCTTGAGAC,0.0937
